# Source: PubChem BioAssay AID1259415 (National Center for Advancing Translational Sciences (NCATS), 2018)
# Values joined by “and” are separate entries in the source; they are usually repeats but may differ in a detail not shown here. Equal entries are not always repeated. In all, about 410,000 compounds went through this assay and about 18,000 (4.4%) were called active. Not shown: some 7% with an inconclusive outcome. No stated cut-off is given here; in the data, active means activity change below about -60%; inconclusive means no clear call, values can overlap the other calls; inactive means above about -39%. Only a selection was taken, and actives are over-represented in it overall. The source holds several records for some structures; these can differ, active in one and inactive in another.
# Test: qHTS Assay for inhibitors of the human cytomegalovirus (HCMV)
# Settings: HFF cells, HCMV-luciferase reporter, 72 h; at 57.5 µM; stronger effect = lower value
# In short: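 HFF cells seeded 16 h at 37C, treated with compounds, infected with luciferase-reporter HCMV at MOI 1 PFU/cell; luciferase read at 72 h post infection, normalized to buffer-only and Salinomycin controls.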
# On the % scale 0 is the no-effect control and ±100 the full control effect.
row,Compound,"activity change, negative = inhibition"
1,COc1ccc(NC(=O)NNC(=O)COc2cc(C)c(Cl)c(C)c2)c(OC)c1,-4.84% (inactive)
2,Cc1cc(C)nc(NS(=O)(=O)c2ccc(NC(=O)c3cc(=O)c4ccc(C)c(C)c4o3)cc2)n1,-4.22% (inactive)
3,CCS(=O)(=O)N1CCc2cc(C(=O)NCc3ccc(OC)cc3)ccc21,21.8% (inactive)
4,Cc1cccc(OCCSc2nc3ccc(NC(=O)COc4ccccc4C)cc3s2)c1,-12.2% (inactive)
5,COc1ccccc1N(CC(=O)Nc1c(C)n(C)n(-c2ccccc2)c1=O)S(=O)(=O)c1ccccc1,-32% (inactive)
6,CSc1ccc(Cl)c(C(=O)OCC(=O)N2CCNC2=O)c1,-17% (inactive)
7,CC(=O)Nc1ccc(Nc2nc3c(S(=O)(=O)c4ccc(C)c(C)c4)nnn3c3ccccc23)cc1,-35.4% (inactive)
8,CC(C)(C)C(=O)CCN1C(=O)C2(OCCO2)c2ccccc21,1.52% (inactive)
9,COc1ccc2c(c1)C(C)=CC(C)(C)N2C(=O)CNCc1ccc2c(c1)OCO2,-9.9% (inactive)
10,COc1ccc(-n2c(=O)c3c(c4cc(OC)ccc4n3C)n(Cc3cccc(C)c3)c2=O)cc1,-5.82% (inactive)
11,Brc1ccc(-c2n(-c3ccccn3)c3ccccc3[n+]2-c2ccccn2)cc1,-11.9% (inactive)
12,O=C(c1ccc(Cl)cc1)n1nc(-c2cccnc2)nc1NCc1ccc(F)cc1,4.96% (inactive)
13,CCOC(=O)c1cc2c(=O)n3ccccc3nc2n(CC(C)C)c1=NC(=O)c1c(-c2c(F)cccc2Cl)noc1C,-12.3% (inactive) and -65.2% (active)
14,c1ccc(Cc2nn3c(Cn4cnc5ccccc54)nnc3s2)cc1,-65.2% (active)
15,CC(C)Sc1oc(-c2cccs2)nc1S(=O)(=O)c1ccc(Cl)cc1,0.0343% (inactive)
16,O=C(CSc1nc2ccccc2c(=O)n1-c1ccccc1F)N1CCOCC1,-17.8% (inactive)
17,CCc1ccc(CNCc2c(C(=O)O)n(Cc3ccc(F)cc3Cl)c3cc(OC)ccc23)cc1,15.2% (inactive)
18,CNP1(NC)=Nc2nn(-c3ccccc3)c(N)c2C(c2ccccc2)=N1,43.5% (inactive)
19,Cc1ccc(-n2cnc3cc(C(=O)NCCC4=CCCCC4)ccc32)cc1Cl,-19.6% (inactive)
20,CCOc1ccc(S(=O)(=O)Nc2ccncc2)c(C)c1C,-26.1% (inactive)
21,COc1ccc(CC(=O)Nc2ccc(-c3nnc(-c4ccc(C)cc4)o3)cc2)cc1,-63.2% (active)
22,Cc1c(C#N)c(NC(=O)c2ccccc2)n(Cc2ccccc2)c1C,-33.4% (inactive)
23,CCSc1nnc2c(n1)OC(c1ccc(OCC(=O)O)cc1)Nc1ccccc1-2 (configuration not stated),33.3% (inactive)

row,Compound,"activity change, negative = inhibition"
1,CCc1ccc(NC(=O)c2cc(S(=O)(=O)N3CCCC(C)C3)cn2C)cc1 (configuration not stated),-13.1% (inactive)
2,CN(C)c1cc[n+](Cc2ccccc2)cc1,-86.3% (active)
3,O=C(CS(=O)(=O)c1cccc2nsnc12)N1CCN(c2cccc(Cl)c2)CC1,-13.3% (inactive)
4,Cc1cc(C)c2oc(C(=O)Nc3ccc(S(=O)(=O)N4CCCCCC4)cc3)cc(=O)c2c1,-9.78% (inactive)
5,Cc1cc(C)cc(Nc2ncnc3onc(-c4ccc(F)cc4)c23)c1,-23.4% (inactive)
6,CCN1CCC(O)(/C=C/c2ccc(C)cc2)C(C(=O)/C=C/c2ccc(C)cc2)C1 (configuration not stated),-101% (active)
7,Cc1cccc(CC(=O)Nc2cccc(-c3cn4cccnc4n3)c2)c1,10% (inactive)
8,CC(C)OP(=O)(OC(C)C)C(Nc1ccccc1)c1cccc([N+](=O)[O-])c1 (configuration not stated),-30.9% (inactive)
9,O=C(COC(=O)c1ccccc1C(=O)N1CCN(c2ccccc2)CC1)NCc1ccccc1,-62.6% (active)
10,CC(=O)Nc1cccc(NC(=O)CSc2nccn2Cc2ccc3c(c2)OCO3)c1,-12.3% (inactive)
11,CCOC(=O)c1ccccc1NC(=O)c1nn(-c2ccc(OC)c(Cl)c2)c(=O)c2c1c1ccccc1n2C,11.6% (inactive)
12,CCn1cc(NC(=O)Nc2ccc(OC)c(OC)c2)c(C(N)=O)n1,-11.8% (inactive)
13,Cc1ccc2c(=O)c(C(=O)c3ccc(Cl)cc3)cn(CC(=O)NC3CCCCC3)c2n1,-0.369% (inactive)
14,CC(Sc1nnc(COc2ccccc2)n1-c1ccccc1)C(=O)O (configuration not stated),-4.35% (inactive)
15,Cc1cccc(CNC(=O)c2cnc3sc(N4CCCCC4)nn3c2=O)c1,27.1% (inactive)
16,COc1ccc(CN2C(=O)C(NC(=O)c3cccc(C)c3)(C(F)(F)F)N=C2c2ccccc2)cc1 (configuration not stated),-8.44% (inactive)
17,COc1ccc(NC(=O)c2ccc3nc(CCc4ccccc4)oc3c2)c(OC)c1,15.1% (inactive)
18,O=C(NCCN1C(=O)S/C(=C\c2cccnc2)C1=O)c1ccc(S(=O)(=O)N2CCCC2)cc1,3.64% (inactive)
19,Cc1ccccc1CNC(=O)Cn1c(C)c2cnn(-c3ccccc3)c(=O)c2c1C,-13% (inactive)
20,N/C(=N\OC(=O)N1c2ccccc2Sc2ccccc21)c1ccc(Br)cc1,-63.7% (active)
21,COc1ccc(N2CCN(c3cc(C)nc4nncn34)CC2)cc1,-72.4% (active)
22,CCC(=O)N1c2ccccc2CC1C(=O)N1CCN(c2cccc(OC)c2)CC1 (configuration not stated),16.8% (inactive)
23,CCN(C(=O)CSc1cccc[n+]1[O-])c1ccccc1,-32.1% (inactive)

row,Compound,"activity change, negative = inhibition"
1,Cc1ccc(C(=O)Nc2cc3c(cc2N2CCCC2)n(C)c(=O)c(=O)n3C)cc1,0.153% (inactive)
2,CN(CCCC(=O)Nc1nccs1)S(=O)(=O)c1ccc(Cl)cc1,-64.7% (active)
3,Cc1cc(C)c(NC(=O)CN2C(=O)c3cccnc3Oc3ccc(Cl)cc32)c(C)c1,0% (inactive)
4,COc1ccc(Cn2ccnc2SCC(=O)NCc2ccco2)cc1,-17.3% (inactive)
5,CCc1nc2c(cnn2-c2ccc(C)cc2)c(=O)n1-c1ccc(C)cc1,-37.2% (inactive)
6,COC(=O)C(C)N(C#N)c1nc(C)nc(C)n1 (configuration not stated),-110% (active)
7,COc1ccc(/C=C/C(=O)c2ccc(NS(=O)(=O)c3ccc(C)cc3)cc2)cc1O,-96.5% (active)
8,COc1ccc(Cl)cc1NC(=O)CCC(=O)c1ccc(C)cc1,-19.2% (inactive)
9,Cn1c(SCC(=O)N2CCCc3ccccc32)ncc(C(=O)Nc2ccc(F)cc2)c1=O,-28.8% (inactive)
10,O=C(CCl)Nc1cccc(CP(=O)(c2ccccc2)c2ccccc2)c1,-108% (active)
11,CCCCn1c(=O)c2oc3ccccc3c2n(CC(=O)Nc2ccccc2OC)c1=O,17% (inactive)
12,COc1ccc(N2C(=O)C(CC(=O)Nc3ccccc3)N(Cc3ccc(OC)c(OC)c3)C2=O)cc1 (configuration not stated),38.3% (inactive)
13,Cc1ncoc1C(=O)N1CCCC(C(=O)c2ccc3c4c(cccc24)CC3)C1 (configuration not stated),-68.2% (active)
14,CN(C)C(CNC(=O)c1cccc(S(=O)(=O)N2CCc3ccccc3C2)c1)c1ccccc1 (configuration not stated),6.73% (inactive)
15,Cc1cc(N2CCN(c3cccc(C(F)(F)F)c3)CC2)n2nc(-c3ccccc3)nc2n1,-20.6% (inactive)
16,O=C1C=C(c2ccnc3cc(Cl)ccc23)C[C@@H](c2ccc3c(c2)OCO3)C1,-66.7% (active)
17,O=C(NCc1ccccc1CN1CCCC1)c1cccc(S(=O)(=O)Nc2ccc(F)cc2)c1,56.8% (inactive)
18,Cc1ccccc1-c1n[nH]c(=S)n1/N=C/c1ccc(-c2ccccc2Br)o1,-88.9% (active)
19,Cn1c(-c2sc3cc(C(F)(F)F)cnc3c2-c2ccccc2)n[nH]c1=S,18.8% (inactive)
20,COc1ccc(-c2cn3nc(N4CCCC(C(=O)NCCCOC(C)C)C4)sc3n2)cc1 (configuration not stated),0% (inactive)
21,Cc1ccc(CSc2nc3cccnc3n2Cc2ccc(C(=O)NC3CC3)cc2)cc1,112% (inactive)
22,Cc1ccc(OCC(=O)Nc2cccc3c2CCCC3)cc1C,-12.3% (inactive)
23,CCN(Cc1nc2ccccc2c(=O)[nH]1)Cc1cc(=O)oc2cc(C)c(C)cc12,17.8% (inactive)

row,Compound,"activity change, negative = inhibition"
1,Cc1cc(C)cc(NC(=O)CSc2oc(-c3ccccc3)nc2S(=O)(=O)c2ccc(Cl)cc2)c1,-2.05% (inactive)
2,Cc1ccc(C)c(N2CCN(C(=O)Cc3c(C(=O)O)c(C)cn3C)CC2)c1,7.89% (inactive)
3,COc1ccc(C(CCN(Cc2ccc(OC)c(OC)c2)C(=O)CCl)c2ccccc2)cc1 (configuration not stated),-91.8% (active)
4,O=C(Nc1ccccc1Cl)N1CCC(CN2CCCCC2)CC1,-10.2% (inactive)
5,O=C(N/N=C/c1c(O)n(C2CC2)c(=S)[nH]c1=O)c1ccccc1Cl,-9.9% (inactive)
6,Cc1ncoc1C(=O)NCCC(c1ccccc1)c1ccccc1,-6.8% (inactive)
7,COC(=O)[C@]12C[C@H](CC(=O)NCCC(C)C)C(=O)N(CCc3ccc(OC)c(OC)c3)C1=C[C@H](C(C)(C)C)O[C@@H]2C,13.1% (inactive)
8,CC(C)(C)c1ccc(S(=O)(=O)N2CCN(C(=O)c3cc(-c4ccc(Br)cc4)n[nH]3)CC2)cc1,0% (inactive)
9,O=C(Nc1ccc(Br)cn1)C1CCN(S(=O)(=O)c2cccs2)CC1,-89.3% (active)
10,COc1cccc(NC(=O)CSC2=Nc3ccccc3C3=NC(CC(=O)NC4CCCCC4)C(=O)N23)c1 (configuration not stated),14% (inactive)
11,O=c1c2cccnc2n(Cc2cccc(F)c2)c(=O)n1Cc1ccccc1Cl,-4.52% (inactive)
12,CN1C(=O)CC[C@@H](S(=O)(=O)c2ccccc2)[C@@H]1c1ccccc1,9.42% (inactive)
13,CC1CCCCC1NC(=O)CCS(=O)(=O)c1ccc2c(c1)NC(=O)CO2 (configuration not stated),-22.8% (inactive)
14,COc1cc(OC)cc(C(=O)NCCc2csc3nc(-c4ccccc4F)nn23)c1,-6.5% (inactive)
15,COc1ccc(CCNc2nc3c(-c4cccc(F)c4)nnn3c3ccccc23)cc1OC,30.2% (inactive)
16,CC(C)CC(=O)NCC(c1ccc2c(c1)OCO2)N1CCN(c2ccc(F)cc2)CC1 (configuration not stated),1.29% (inactive)
17,CC(C)(Oc1ccc(C2CC2(Cl)Cl)cc1)C(=O)O (configuration not stated),-0.36% (inactive)
18,Fc1ccc2nc(-c3ccccc3)nc(SCc3nnc(-c4ccccc4)o3)c2c1,1.64% (inactive)
19,N#CCC(=O)NC(=O)NCC1CC1,-12.8% (inactive)
20,Cc1cc(=O)n(C)c(=O)n1CCCNc1ccccc1,-33.2% (inactive)
21,COc1cccc(N2CCN(CC(=O)Nc3ccnn3C3CCCC3)CC2)c1,-60.5% (active)
22,COc1cc(C(=O)N2CCN(c3ccc(Nc4ccc(C)cc4)nn3)CC2)cc(OC)c1OC,36.3% (inactive)
23,CC(C)(C)c1nnc2sc(SCC(O)=C(C#N)c3nc4ccccc4[nH]3)nn2c1=O,-4.66% (inactive)
